This is an account of results in PubChem BioAssay.

Usually viability stands for a read-out of living cells in per cent, often relative to untreated cells. In general, inhibition refers to the change of the read-out against control, counted positive when it falls.

Assay [1] is described as follows: reducers of endogenous Her2 protein level, primary screen, SKBR3 breast tumor cells, AlphaScreen, ATP viability (AID 461;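 active = Her2 level under about 52% in both replicate screens, with viability over 70% of control, limit read from the data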;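 as to Her2 level: lower value means less Her2 protein in the cells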;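 as to viability: percent of carrier control wells set as 100% viability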). The following applies: 18-24 h, measured here: SKBR3 viability, ATP luminescence, at 10 µM. (Alpha assays give light when donor and acceptor beads are brought close together.)
Assay [2] deals with Receptor tyrosine-protein kinase erbB-2 (Homo sapiens) (UniProt P04626). Described as above. The following applies: 18-24 h, at 10 µM, stronger effect = lower value.
Assay [3] can be described thus: SK-BR-3 cell growth inhibitors, pilot screen, 24 h, human (AID 572;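 active = viability at or below 10% of carrier control in both of two separate runs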;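 also: compound exposure lasted between 18 and 24 h rather than exactly 24 h; 100% = carrier-treated control wells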). To be noted: SK-BR-3 viability, CellTiter-Glo luminescence, at 10 µM, stronger effect = lower value. A general note: In ATP-based viability assays light output follows the ATP content of the culture.
Assay [4] in a line: HUVEC growth inhibition – cell-based, human, primary screen (AID 575;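 active = viability at or below 30% in both replicate assays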;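 also: 100% = median of untreated cell wells with 0.1% DMSO on each plate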). The following applies: HUVEC proliferation, CellTiter-Glo luminescence, 72 h; at 10 µM; stronger effect = lower value.
A short description of assay [5]: growth inhibitors of H69AR lung tumor, primary screen, human, duplicate replicates (AID 580;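 active = viability at or under a set limit in both replicates, limit being median viability minus 3 SD, cut at about 48% in these data, passing the limit was not always enough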;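 also: 100% = mean luminescence of untreated wells and 0% = no signal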). The following applies: H69AR lung tumor cells viability, ATP luminescence, 72 h; at 10 µM; stronger effect = lower value.
The nature of assay [6]: reversal of MRP1-mediated doxorubicin resistance, pilot screen, H69AR cells, doxorubicin co-treatment (AID 601;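 active = viability loss from added drug above about 55%, and viability with drug at most 40%, in both replicates, limit read from the data, passing the limit was not always enough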). To be noted: CellTiter-Glo, 72 h, at 10 µM; for differential viability (reversal): stronger effect = higher value.
Assay [7] in a line: 384-well plate pilot, post-Golgi transport modulator project, inhibition of yeast transport mutant growth (AID 636; in the data active = inhibition above about 31%). The following applies: absorbance 615 nm, about 18 h, stronger effect = higher value.
Assay [8] is described as follows: growth suppression of yeast trafficking mutant, preliminary HTS, modulators of trafficking downstream of Golgi apparatus project, 1536-format plate, OD 615 nm (AID 637; in the data active = inhibition above about 30%). To be noted: yeast transport mutant growth, absorbance 615 nm, 18 h; stronger effect = higher value.
A short description of assay [9]: OD615 S. cerevisiae growth inhibition, permissive medium, pilot counter-assay, permissive growth control for S. cerevisiae lifespan shortening project (AID 705;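 active = growth inhibition above 25% in both replicates, a cutoff set 3 SD above the mean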). To be noted: OD615, 24 h, at 10 µM, stronger effect = higher value.
Assay [10] can be described thus: Restrictive medium S. cerevisiae growth inhibition, OD615, pilot screen of yeast lifespan reduction project, restrictive growth control (AID 706;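 active = growth inhibition above a set limit, 3 SD over mean compound inhibition, in both replicates, cut at about 43% in these data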;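 also: modified DeaD lifespan yeast strain shifted to restrictive glucose medium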). To be noted: OD615, 48 h, at 10 µM, stronger effect = higher value.
A short description of assay [11]: viability gain of MRP-1-high H69AR cells under doxorubicin, pilot screen, MRP-1 activator project, CellTiter-Glo, duplicate (AID 807;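 active = viability increase at or above a cutoff of the median across tested compounds plus 3 SD, cut at about 8.5% in these data, passing the limit was not always enough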;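 also: compound pretreatment 18-22 h then 72 h combined with doxorubicin; 0% = doxorubicin alone and 100% = vehicle without doxorubicin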). The following applies: H69AR viability with doxorubicin, CellTiter-Glo luminescence; at 10 µM; stronger effect = higher value.
A short description of assay [12]: growth suppression of beta-catenin knockout HCT116, pilot screen, human colon tumor cells (AID 823;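 active = cell viability at or below a set limit in both duplicate runs, the limit being the all-compound median minus 4 SD, cut at about 23% in these data, passing the limit was not always enough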;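 also: 0% = wells killed by 20 µM Hyamine and 100% = untreated DMSO cell wells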). The following applies: CellTiter-Glo, 60 h, at 10 µM, stronger effect = lower value.
Assay [13] is described as follows: growth suppression of PTEN-deleted HCT116, pilot screen, cell-based, HCT116 clonal line, CellTiter-Glo (AID 824;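 active = viability at or below 27.92% in each of two runs, the all-compound median minus 4 SD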;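 also: 0% = 20 µM Hyamine control and 100% = vehicle cell control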). The following applies: 60 h, at 10 µM, stronger effect = lower value.
A short description of assay [14]: inhibitors of the yeast RAM network, pilot screen, dse1pr::URA3 reporter, 5-FOA selection (AID 869;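 active = inhibition over a set limit, the all-compound mean plus 3 SD, in both replicate runs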;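 also: 0% = DMSO wells with no growth and 100% = 10 µM 1-NA-PP1 with full growth; RAM network block rescues cells from 5-FOA so hits raise OD615 growth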). To be noted: S. cerevisiae dse1pr::URA3 5-FOA growth, OD615, 2 d; at 10 µM; stronger effect = higher value; strain carries analog-sensitive mutant Cbk1 kinase.
The nature of assay [15]: RAM signaling pathway blockade in yeast – S. cerevisiae, Pdr1DBD-CYC8 efflux-inhibited sensitized strain, primary screen (AID 1298).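 Also: 0% = DMSO untreated cells without growth and 100% = 10 µM 1-NA-PP1 full growth; higher means more yeast growth rescued from 5-FOA killing.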 The following applies: S. cerevisiae cbk1-as DSE1-URA3 strain, 5-FOA growth OD615, 2 d; at 50 µM; stronger effect = higher value.
[16] abbreviates: H69AR cells + 2 uM doxorubicin, measured here: viability with 2 uM doxorubicin, stronger effect = lower value.
Setting [17] is: H69AR cells, compound alone cytotoxicity.

Records with an inconclusive call do not appear. The source made the active and inactive calls.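 The calls were made as follows, unless noted: active = RAM network inhibition above 8.4% in each of two replicates, 3 SD over the compound average; inconclusive = above 8.4% inhibition in only one replicate; inactive = 8.4% inhibition or less in each replicate.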

Chain of Receptor tyrosine-protein kinase erbB-2 (Homo sapiens) (P04626 whole entry, looked up): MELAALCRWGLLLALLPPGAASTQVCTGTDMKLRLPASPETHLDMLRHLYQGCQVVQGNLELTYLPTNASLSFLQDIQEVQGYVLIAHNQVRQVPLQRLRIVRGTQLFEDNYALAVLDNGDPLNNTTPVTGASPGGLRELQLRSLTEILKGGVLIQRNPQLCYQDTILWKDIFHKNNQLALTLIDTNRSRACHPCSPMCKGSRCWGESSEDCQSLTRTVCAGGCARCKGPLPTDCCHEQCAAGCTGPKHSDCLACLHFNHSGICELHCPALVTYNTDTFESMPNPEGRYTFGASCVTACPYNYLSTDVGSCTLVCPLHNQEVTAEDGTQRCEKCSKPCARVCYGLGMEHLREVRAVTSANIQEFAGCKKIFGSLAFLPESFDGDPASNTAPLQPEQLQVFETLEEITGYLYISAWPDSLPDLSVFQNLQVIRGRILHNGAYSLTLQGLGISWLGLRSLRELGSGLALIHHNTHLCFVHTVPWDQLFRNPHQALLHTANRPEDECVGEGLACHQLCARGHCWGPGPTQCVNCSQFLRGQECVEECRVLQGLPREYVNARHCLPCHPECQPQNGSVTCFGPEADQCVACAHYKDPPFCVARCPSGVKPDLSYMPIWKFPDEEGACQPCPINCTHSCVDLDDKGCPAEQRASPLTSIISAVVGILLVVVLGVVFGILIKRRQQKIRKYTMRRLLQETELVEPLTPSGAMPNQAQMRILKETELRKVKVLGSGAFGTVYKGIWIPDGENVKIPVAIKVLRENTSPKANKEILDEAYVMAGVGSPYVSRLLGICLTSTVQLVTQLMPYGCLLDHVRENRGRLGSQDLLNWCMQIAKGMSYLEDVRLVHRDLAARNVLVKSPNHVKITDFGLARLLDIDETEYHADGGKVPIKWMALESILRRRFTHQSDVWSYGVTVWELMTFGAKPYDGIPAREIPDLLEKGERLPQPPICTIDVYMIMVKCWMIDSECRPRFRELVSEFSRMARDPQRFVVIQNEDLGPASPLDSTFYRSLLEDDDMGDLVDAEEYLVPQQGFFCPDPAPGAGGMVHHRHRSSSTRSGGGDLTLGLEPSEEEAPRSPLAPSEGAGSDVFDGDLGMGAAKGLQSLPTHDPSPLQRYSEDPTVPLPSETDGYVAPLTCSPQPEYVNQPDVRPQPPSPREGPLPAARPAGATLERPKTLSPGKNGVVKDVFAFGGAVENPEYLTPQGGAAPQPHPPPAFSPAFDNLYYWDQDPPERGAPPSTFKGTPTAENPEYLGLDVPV

As for `CC1(C)CC(=O)C(C=NCC2CCNCC2)=C(O)C1`, the viability in assay [1] was 104%; in assay [3], 104% (inactive); in [4] it was 106% (inactive); in [5], 93.8% (inactive); in [6] (setting [16]), 98.5%; in assay [6] (setting [17]) it was 93.8%. Also, the viability was 92.2% (inactive) in assay [12] and 92.3% (inactive) in assay [13]. Also, the Her2 level in [2] was 117% (inactive). Besides, in assay [6] (H69AR cells + 2 uM doxorubicin), the differential viability (reversal) is -4.75% (inactive). Moreover, the inhibition in assay [7] was 1.04% (inactive); in [8], 1.67% (inactive); in assay [14], 2.66% (inactive). Besides, the results for the growth inhibition in assay [9] and in [10] were -20.1% (inactive) and -16.9% (inactive), respectively. Besides, the viability increase in [11] is -1.11% (inactive). Further, the RAM network inhibition in assay [15] was 6.82% (inactive).

On to `Cc1cc(C)cc(NC(=O)CSc2nnc(Cc3cccn3C)n2-c2ccc(F)cc2)c1`, for which the viability is 87% in [1]; 87% (inactive) in assay [3]; 63.1% (inactive) in assay [4]; 86.6% (inactive) in assay [5]; 72.6% in assay [6] (setting [16]); 86.6% in assay [6] (setting [17]). The values for the viability in [12] and in [13] were 74.6% (inactive) and 71.6% (inactive), respectively. In [2], the Her2 level is 84% (inactive). In addition, the differential viability (reversal) in assay [6] (H69AR cells + 2 uM doxorubicin) is 14% (inactive). The inhibition in assay [7] was -1.2% (inactive); in [8] it was -11.5% (inactive); in [14], 3.69% (inactive). Besides, the growth inhibition is 3.92% (inactive) in assay [9] and 14.7% (inactive) in assay [10]. The viability increase in [11] is -4.83% (inactive). Moreover, in [15], the RAM network inhibition was 7.38% (inactive).

`CCCNC(=O)C1CC(=O)N(c2ccc(OCC(=O)Nc3cc(C)cc(C)c3)cc2)C1` (stereo not given): the viability in assay [1] was 112%; in [3] it was 112% (inactive); in [4] it was 80.5% (inactive); in assay [5], 95.6% (inactive); in [6] (setting [16]), 91.2%; in assay [6] (setting [17]), 95.6%. The viability is 92% (inactive) in assay [12] and 90.4% (inactive) in [13]. In addition, in assay [2], the Her2 level is 122% (inactive). Further, the differential viability (reversal) in assay [6] (H69AR cells + 2 uM doxorubicin) is 4.41% (inactive). For the same molecule, the inhibition in assay [7] was -0.53% (inactive); in assay [8] it was -4.33% (inactive); in [14], 2.06% (inactive). For the same molecule, the figures for the growth inhibition in [9] and in assay [10] were -14.5% (inactive) and -25.6% (inactive), respectively. Also, in [11], the viability increase is -4.47% (inactive). The RAM network inhibition in assay [15] is 4.16% (inactive).

In the case of `O=C(OCCN(CCOC(=O)c1ccncc1)S(=O)(=O)c1cccs1)c1ccncc1`, the viability in assay [1] was 102%; in assay [3], 102% (inactive); in [4], 99.2% (inactive); in [5], 104% (inactive); in [6] (setting [16]), 97.3%; in [6] (setting [17]), 104%. Moreover, the viability in [12] was 102% (inactive); in assay [13] it was 97% (inactive). Further, the Her2 level in [2] was 75.5% (inactive). Also, in assay [6] (H69AR cells + 2 uM doxorubicin), the differential viability (reversal) was 6.43% (inactive). Further, the values for the inhibition in assay [7], in assay [8] and in assay [14] were -1.64% (inactive), 1.75% (inactive) and 1.63% (inactive), respectively. Besides, the growth inhibition in assay [9] is 4.38% (inactive); in assay [10] it was 1.04% (inactive). Besides, the viability increase in assay [11] is -2.14% (inactive). In [15], the RAM network inhibition was 4.78% (inactive).

Turning to `O=C(Nc1ccc(N2CCCC2)cc1)c1ccc(Br)o1`, the viability is 93.5% in assay [1]; 93.5% (inactive) in assay [3]; 94.3% (inactive) in assay [4]; 101% (inactive) in assay [5]; 85.2% in assay [6] (setting [16]); 101% in [6] (setting [17]). The viability was 94% (inactive) in assay [12] and 92.3% (inactive) in assay [13]. Besides, the Her2 level in assay [2] is 93.5% (inactive). Also, the differential viability (reversal) in assay [6] (H69AR cells + 2 uM doxorubicin) was 15.6% (inactive). Besides, the inhibition in assay [7] was 0.27% (inactive); in assay [8], 1.97% (inactive); in assay [14], 3.5% (inactive). Besides, the growth inhibition in assay [9] is 3.95% (inactive); in assay [10] it was 14.9% (inactive). In assay [11], the viability increase is -0.48% (inactive). Also, the RAM network inhibition in assay [15] was 6.03% (inactive).
